Assay type in all cases: functional
Assay [1] has as its system Plasmodium falciparum. The experiment in a line: GSK_TCMDC: Inhibition of Plasmodium falciparum 3D7 in whole red blood cells, using parasite LDH activity as an index of growth. Test compounds present at 2uM.
In assay [2] the test system is Plasmodium falciparum. The experiment in a line: GSK_TCMDC: Inhibition of Plasmodium falciparum Dd2 in whole red blood cells, using parasite LDH activity as an index of growth. Test compounds present at 2uM.
The subject of assay [3] is HepG2. The experiment in a line: GSK_TCMDC: Percent inhibition of human HepG2 cell line. Test compounds present at 10uM.

In the case of `N#Cc1ccc(N/C(=N\c2ccc(-c3ccccc3)cc2)NC2CCCc3ccccc32)c(O)c1` (stereo not drawn), the Inhibition came to 99% in assay [1], 98% in assay [2] and 0% in assay [3].

Turning to `Cc1cccc2nc(-c3ccc(-c4ccc(CNCc5ccc(CN)cc5)cc4)s3)[nH]c12.O=C(O)C(F)(F)F`, the values for the Inhibition in assay [1], in assay [2] and in assay [3] were 100%, 85% and 4%, respectively.

As for `Cc1cc(=NN=Cc2ccccn2)c2cc(F)ccc2[nH]1`, the Inhibition in assay [1] turned out to be 100%; in assay [2], 96%; in assay [3] it was 9%.

As to `CCN(CC(C)O)C(=O)c1ccc(-c2cccc(-c3nc4cccc(C)c4[nH]3)c2)cc1` (stereo not drawn), the Inhibition in assay [1] is 100%; in assay [2], 32%; in assay [3], 28%.

With `CN(C)C(=O)C(CC(=O)NCc1ccccc1Cl)N(C)C.CN(C)C(=O)CC(C(=O)NCc1ccccc1Cl)N(C)C.O` (stereo not drawn), the Inhibition in assay [1] came to 96%; in assay [2], 2%; in assay [3] it was 7%.

With `Cc1cc(=O)c(-c2ccc(Oc3ccc(Cl)cc3Cl)cc2)c(C)[nH]1`, the Inhibition turned out to be 93% in assay [1], 73% in assay [2] and 0% in assay [3].

In the case of `CC(C)(C)NS(=O)(=O)c1cc(C(=O)N2CCC(CCN3CCC(O)(c4cccc(C(F)(F)F)c4)CC3)(c3cccc(F)c3)CC2)c(Cl)cc1F`, the Inhibition was 88% in assay [1], 55% in assay [2] and 15% in assay [3].

Turning to `COc1ccc2ncc(F)c(CCN3CC(O)C(CNCc4ccc(F)cc4)C3)c2n1.Cl` (stereo not drawn), the Inhibition came to 93% in assay [1], 21% in assay [2] and 38% in assay [3].

With `Oc1ccccc1N1CCN(c2ccc(-c3nc4ccccc4[nH]3)cn2)CC1`, the Inhibition is 97% in assay [1], 50% in assay [2] and 0% in assay [3].

`O=C(NCc1ccccc1)NC1CCN(c2ccnc3cc(Cl)ccc23)C1.O=C(O)C(F)(F)F` (stereo not drawn): the Inhibition in assay [1] is 94%; in assay [2], 99%; in assay [3] it was 13%.

As for `CC(C)N1CCN(c2ccc(OCCCN3CCN(c4cccc(Cl)c4Cl)CC3)c(C(F)(F)F)c2)CC1`, the results for the Inhibition in assay [1], in assay [2] and in assay [3] were 94%, 37% and 79%, respectively.

`CN1CCN(c2ccnc3ccc(NC(=O)Nc4ccc(-c5ccccc5)cc4)cc23)CC1`: the Inhibition in assay [1] is listed as 99%; in assay [2], 41%; in assay [3], 0%.

As for `O=C(Cc1cccnc1)Nc1cccc(-c2cccc(-c3nc4cc(C(F)(F)F)ccc4[nH]3)c2)c1`, the Inhibition in assay [1] is listed as 99%; in assay [2], 38%; in assay [3], 42%.

In the case of `CN1CCCN(Cc2ccc(-c3cccc(NC(=O)c4cccc(C#N)c4)c3)cc2)CC1.O=C(O)C(F)(F)F`, the Inhibition is recorded as 100% in assay [1], 64% in assay [2] and 17% in assay [3].

Turning to `CC(CCc1ccccc1)NCC(O)c1ccc2c3c(cccc13)C(=O)N2C.Cl` (stereo not drawn), the Inhibition in assay [1] was 99%; in assay [2], 57%; in assay [3], 37%.

Take `CN(Cc1cccc(C#N)c1)C1CCN(c2cc(NC(=O)c3ccc(F)cc3)ccn2)CC1.O=C(O)C(F)(F)F`: the figures for the Inhibition in assay [1], in assay [2] and in assay [3] were 97%, 23% and 4%, respectively.

`CC(C)COc1ccc(Cl)cc1Cc1ccc(-c2nc3cc(CCN4CCCC4)ccc3[nH]2)o1.Cl`: the Inhibition in assay [1] is 100%; in assay [2], 94%; in assay [3], 34%.

On to `O=C(O)C(F)(F)F.O=C1OC(c2ccccc2)(c2ccccn2)CN1C1CCN(Cc2cccn2-c2ccc(Cl)cc2)CC1` (stereo not drawn), for which the Inhibition in assay [1] was found to be 99%; in assay [2], 98%; in assay [3], 21%.

Take `COc1cc2ccccc2c(CON2C(=N)N=C(N)NC2(C)C)c1OC.Cl`: the results for the Inhibition in assay [1], in assay [2] and in assay [3] were 96%, 10% and 2%, respectively.

With `Cc1ccc(F)cc1-c1cc(N2CCCN(C(=O)c3ccc(Br)o3)CC2)ncn1`, the Inhibition in assay [1] turned out to be 94%; in assay [2] it was 91%; in assay [3], 0%.

`CC(C)c1ccc(NC(S)=NN=Cc2ccccn2)cc1`: the Inhibition in assay [1] is 100%; in assay [2] it was 98%; in assay [3], 47%.

As for `COc1cccc(-c2nc3c(N4CCN(c5ccncc5)CC4)cccc3n2CC2CCCCCN2)n1.O=C(O)C(F)(F)F` (stereo not drawn), the Inhibition in assay [1] worked out at 91%; in assay [2], 31%; in assay [3], 12%.

Consider `O=C(Nc1ccc(OCc2ccccc2)cc1)c1nc2ccccc2nc1Cl`, for which the Inhibition is listed as 96% in assay [1], 95% in assay [2] and 48% in assay [3].

Consider `O=C(Nc1cccc(C(F)(F)F)c1)Nc1ccc(Cl)c(C(F)(F)F)c1`, for which the Inhibition in assay [1] came to 99%; in assay [2], 99%; in assay [3] it was 0%.

On to `CN1CCC(c2c[nH]c3ccc(NC(=O)Nc4ccc(-c5ccncc5)cc4Cl)cc23)CC1`, for which the Inhibition is on record as 100% in assay [1], 7% in assay [2] and 31% in assay [3].

Consider `CC(=O)c1cccc(S(=O)(=O)NCCCNc2nc3cc(C)cc(C)c3cc2C#N)c1`, for which the figures for the Inhibition in assay [1], in assay [2] and in assay [3] were 95%, 75% and 11%, respectively.

On to `CCCNC(=O)C1Cc2c([nH]c3cc(Br)ccc23)C2(CCN(CCc3ccccc3)CC2)N1` (stereo not drawn), for which the figures for the Inhibition in assay [1], in assay [2] and in assay [3] were 92%, 26% and 15%, respectively.

`CC(=O)Nc1nc(C(=O)Nc2ccc(-c3ccc(-c4nc5cccc(C)c5[nH]4)cc3)cc2)cs1`: the Inhibition is on record as 100% in assay [1], 53% in assay [2] and 42% in assay [3].

`COc1ccc2sc(CNCCCNc3cc(=O)c4ccccc4[nH]3)c(Cl)c2c1.Cl`: the values for the Inhibition in assay [1], in assay [2] and in assay [3] were 85%, 42% and 1%, respectively.

On to `Cc1cc2c(cc1C(F)(F)F)N(C(=O)Nc1cc(OCCN(C)C)cc(C(F)(F)F)c1)CC2.Cl`, for which the Inhibition in assay [1] came out at 100%; in assay [2], 19%; in assay [3], 16%.

As to `CC(C)(C)c1ccc(CNCCOc2ccc(Nc3nnc(-c4ccc(-c5ncc[nH]5)cc4)o3)c3ccccc23)cc1.O=C(O)C(F)(F)F`, the values for the Inhibition in assay [1], in assay [2] and in assay [3] were 100%, 88% and 43%, respectively.

The record behind these values is ChEMBL document CHEMBL1157539, “Thousands of chemical starting points for antimalarial lead identification” (Nature, 2010).
